In the library only some 11% were active in any assay of this set; here they are far more common.
HPGD block: HPGD (human) dehydrogenase inhibition. P15428. purified HPGD, NADH fluorescence kinetic, PGE2 substrate. Potency, µM, usual class: inhibitors. hit rate 4.3% among 150,000. AID 894
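20 nM HPGD preincubated 15 min at room temperature with compound in 50 mM Tris-HCl pH 8, 0.01% Tween 20. Started with 1 mM NAD+ and 30 uM prostaglandin E2; NADH fluorescence (360/450 nm) read 5 times over 30-s intervals, last minus first.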
ALDH1A1 inh: inhibitors of human aldehyde dehydrogenase 1A1. P00352. Purified ALDH1A1, NADH fluorescence, propionaldehyde substrate. Potency, µM (top dose mostly 75.3 µM), actives largely listed as inhibitors. hit rate 7.3% among 220,000
Target sequence (P00352 whole entry, looked up): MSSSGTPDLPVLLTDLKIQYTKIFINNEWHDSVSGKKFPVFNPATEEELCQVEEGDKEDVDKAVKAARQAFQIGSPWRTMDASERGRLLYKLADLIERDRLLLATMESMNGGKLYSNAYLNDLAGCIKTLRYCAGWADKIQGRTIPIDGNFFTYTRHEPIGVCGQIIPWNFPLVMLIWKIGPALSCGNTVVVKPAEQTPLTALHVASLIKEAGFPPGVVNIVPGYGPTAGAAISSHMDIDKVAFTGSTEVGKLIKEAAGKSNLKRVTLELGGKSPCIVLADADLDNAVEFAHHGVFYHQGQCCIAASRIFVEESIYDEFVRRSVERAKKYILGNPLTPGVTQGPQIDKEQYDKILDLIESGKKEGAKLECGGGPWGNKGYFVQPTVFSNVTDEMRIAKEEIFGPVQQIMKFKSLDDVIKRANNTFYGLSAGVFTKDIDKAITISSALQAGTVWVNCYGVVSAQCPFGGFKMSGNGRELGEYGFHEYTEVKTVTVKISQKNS
PNC inhibitor: perinucleolar compartment assembly inhibition | AID 2417 | activity change (PNC), negative = inhibition, % at 10 µM | hit rate 3.1% among 140,000 | PC3M PTB-GFP, PNC prevalence imaging, 16 h; stronger effect = lower value;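 active = readout at or below -70, meaning at least 70% loss of cells showing the perinucleolar compartment, a nuclear body marking cancer cells; inconclusive = readout between -30 and a set limit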
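Compounds are pinned in duplicate onto adhered PC3M cells stably expressing GFP-tagged PTB and incubated 16 h at 37 C. Cells are then fixed, nuclei stained with Hoechst, and PNC-positive cells counted.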
Large screens that a line does not name were inactive; ! = not active in a repeat. Unless noted, calls follow the shape of the dose curve; as a rule, active = well fitted inhibition curve with a large enough effect (not every such curve was filed as active); inconclusive = small, poorly fitted or top-dose-only effect, or another doubt; inactive = no such curve, though single readings can be large or run the other way.

CCOc1ccc2nc3sc(C(=O)N4CCOCC4)c(N)c3cc2c1	none (no result: HPGD block, PNC inhibitor)
Cc1ccc(C)c(OCCn2c(=O)c3c(ncn3C3CCCC3)n(Cc3ccccc3)c2=O)c1	PNC inhibitor -119
O=C(c1ccc(S(=O)(=O)c2ccccc2Cl)c([N+](=O)[O-])c1)N1CCN(Cc2ccccc2)CC1	ALDH1A1 inh 14µM, PNC inhibitor inconclusive
Cc1cc(NC(=O)COC(=O)c2ccco2)no1	none (no result: HPGD block, PNC inhibitor)
Cn1ncc2c(Cl)ncnc21	none (no result: PNC inhibitor)
O=P(O)(CCc1ccccc1)CN1CCCCC1	PNC inhibitor -82
Cc1cccc(-c2nsc(SCC(=O)NCc3ccc4c(c3)OCO4)n2)c1	none
COC(=O)[C@@]1(Cc2ccc(F)cc2)[C@H]2c3cc(C(=O)N(C)C)n(Cc4nc5ccccc5[nH]4)c3C[C@H]2CN1C(=O)c1ccccc1	ALDH1A1 inh inconclusive
Cc1cc(/C=C2\NC(=O)N(Cc3ccc(Cl)cc3)C2=O)c(C)n1C	ALDH1A1 inh inconclusive
COc1ccc(/C=c2\sc3nc(=O)c(C)nn3c2=O)c(OC)c1	ALDH1A1 inh 22µM (no result: HPGD block, PNC inhibitor)
COc1ccc(C2=NOC(CN3C(=O)c4ccccc4S3(=O)=O)C2)cc1 (centres undefined)	HPGD block 25.1µM, ALDH1A1 inh inconclusive
COc1ccc(CN2CCCCC2C(=O)Nc2ccc(OC)c(OCC(C)C)c2)cc1OC (centres undefined)	none
CCOC(=O)c1ccc(NC(=O)CCc2ccc(C)o2)cc1	ALDH1A1 inh inconclusive
COc1ccc(N2CCC(CNC(=O)Nc3ccc(Cl)cc3)C2)cc1 (centres undefined)	ALDH1A1 inh 5.6µM (no result: HPGD block, PNC inhibitor)
O=C(Nc1cccc(Cl)c1)N1CCN(Cc2ccccc2)CC1	PNC inhibitor -96
CCOC(=O)c1ccc(NC(=S)N2CCN(CCN=CC3=C(O)CC(C)(C)CC3=O)CC2)cc1	ALDH1A1 inh 0.5µM (no result: HPGD block, PNC inhibitor)
CCOC(=O)C1=C(C)NC(=O)NC1c1ccccc1Cl (centres undefined)	PNC inhibitor inconclusive
CCOC(=O)c1sc(NC(=O)c2cccnc2)nc1C	none
Cn1c(=O)c2c(nc(Sc3ncccn3)n2Cc2ccccc2Cl)n(C)c1=O	ALDH1A1 inh inconclusive, PNC inhibitor inconclusive
CCCc1nn(C)c(C(=O)Nc2ccc3ccccc3c2)c1Cl	none
c1csc(CNCCCN2CCOCC2)c1	none
Cc1ccc(-c2nn(-c3ccccc3)cc2/C=C(\C#N)c2cccc(C#N)c2)o1	ALDH1A1 inh 22µM
O=C1C2CC(O)CN2C(=O)N1c1ccccc1 (centres undefined)	none (no result: HPGD block, PNC inhibitor)
CCN(CC)S(=O)(=O)c1cc(C(=O)NC2CCCCC2)ccc1C	PNC inhibitor inconclusive
CN(C)CCCNC(=O)COc1ccc(Br)cc1Cl	PNC inhibitor -87
O=C(NCCCO)/C(=C\c1cn(-c2ccccc2)nc1-c1cccnc1)NC(=O)c1ccccc1	ALDH1A1 inh 1.8µM
O=C(CN1CCOCC1)N1N=C(c2cccs2)CC1c1cccs1 (centres undefined)	none (no result: HPGD block, PNC inhibitor)
CC(=O)c1cccc(NC(=O)c2ccco2)c1	none
CC(C)CCNC(=S)Nc1ccc2nc3n(c(=O)c2c1)CCCCC3	HPGD block 4.5µM, ALDH1A1 inh inconclusive
Cc1ccccc1-c1nnc(Cc2ccccc2)o1	HPGD block inconclusive, PNC inhibitor inconclusive
Cc1nc2sc3c(c2c(=O)n1NC(=O)CCBr)CCCC3	ALDH1A1 inh 14µM (no result: HPGD block, PNC inhibitor)
CCN(CC)c1ccc(/C=C(\C#N)c2nc(-c3cccs3)c(NC(C)=O)s2)cc1	ALDH1A1 inh inconclusive (no result: HPGD block)
CCN(CC)S(=O)(=O)c1cc(C(=O)OCC(=O)Nc2cccc(C)c2C)ccc1F	none
CCOC(=O)c1oc2ccc(Br)cc2c1NC(=O)CN1CCN(C)CC1	ALDH1A1 inh inconclusive
Cc1c(C(=O)Nc2ccc(Br)cc2)cnn1C	PNC inhibitor inconclusive
COCCNC(=S)NNc1ccccc1[N+](=O)[O-]	ALDH1A1 inh 25.1µM (no result: HPGD block, PNC inhibitor)
CCCCN1CCc2c([nH]c3c(C)cccc23)C1=O	ALDH1A1 inh inconclusive, PNC inhibitor -87
CCN1C(=O)/C(=C/c2cc(C)n(C)c2C)SC1=Nc1ccc(OC)cc1	ALDH1A1 inh 1.26µM, PNC inhibitor inconclusive
COc1cccc(-n2nnnc2SCC(=O)Nc2ccc3c(c2)OCCO3)c1	none
CCOc1ccc(/C=C/C(=O)NCCc2ccc(OC)c(OC)c2)cc1	PNC inhibitor inconclusive
O=C1c2ccccc2C(=O)N1CCCCN(C(=O)c1ccco1)c1ccc(Cl)cc1	ALDH1A1 inh 7.94µM
COc1ccc(C(=O)N2CCN(C3CCC(c4ccccc4)CC3)CC2)cc1OC (centres undefined)	ALDH1A1 inh inconclusive
CCc1ccc2c(O)c3c(cc2c1C(=O)OC)C(=O)c1c(O)ccc(O)c1C3=O	HPGD block inconclusive (no result: PNC inhibitor)
Cc1c(C(=O)NC2CCCCC2)sc2nc3ccc(N)cc3n12	none (no result: PNC inhibitor)
CCn1c(=O)c2c3c(sc2n2c(=S)[nH]nc12)CCC3	none
CN(C)C(=O)c1cc(C(=O)c2ccc(C(F)(F)F)cc2F)c[nH]1	none (no result: HPGD block, PNC inhibitor)
COC(=O)C1=C(C(=O)OC)[C@@H]2Nc3ccccc3[C@@]23C[C@@H](C(=O)OC)N(C(C)=O)C3=N1	none (no result: PNC inhibitor)
O=C(O)c1ccc(CNCc2ccccc2F)cc1	none (no result: HPGD block, PNC inhibitor)
CN(Cc1ccco1)c1nc(-c2cccnc2)nc2ccccc12	ALDH1A1 inh 32µM (no result: HPGD block, PNC inhibitor)
O=C(c1ccncc1)N1CCC[C@@]2(CCN(c3ccncc3)C2)C1	none (no result: PNC inhibitor)
O=C(NC(=S)Nc1ccc(N2CCOCC2)cc1)c1ccc2c(c1)OCCO2	HPGD block inconclusive, ALDH1A1 inh 20µM
O=C1Nc2cc(C(=O)N3CCc4ccccc4C3)ccc2S/C1=C\c1ccccc1	HPGD block 16µM, ALDH1A1 inh inconclusive
O=C(Nc1ccc(-c2cn3ccsc3n2)cc1)C1CCCC1	HPGD block 14µM
COc1ccc(NC(=O)CSc2nnc(-c3cccnc3)n2Cc2ccco2)c(OC)c1	none
CC(C)(O)C#Cc1ccc(CN2CCN(C3CCCC3)C(CCO)C2)cc1 (centres undefined)	none (no result: HPGD block, PNC inhibitor)
CC1CC(C)CN(S(=O)(=O)c2ccc(NC(=S)NC(=O)c3ccccc3)cc2)C1 (centres undefined)	PNC inhibitor inconclusive
C[C@@]12C=Cc3occc3C1CC[C@@]13C[C@@H](CCC12)[C@@](O)(CO)C3 (some centres undefined)	ALDH1A1 inh 1.41µM (no result: PNC inhibitor)
O=C(CC1C(=O)NCCN1Cc1c(F)cccc1Cl)NC1CCCC1 (centres undefined)	none (no result: HPGD block, PNC inhibitor)
CS(=O)(=O)N(CC(=O)Nc1ccccc1C(=O)N1CCCC1)c1cccc([N+](=O)[O-])c1	ALDH1A1 inh 16µM (no result: HPGD block, PNC inhibitor)
CCCc1[nH]nc2c1C(c1ccc(O)c(OC)c1)C(C#N)=C(N)O2 (centres undefined)	ALDH1A1 inh inconclusive
COc1ccc(C2=C(Nc3ccc(C)cc3)c3ccccc3C2=O)cc1	none
O=C(CN1CCN(c2ccccc2)CC1)Nc1nnc(-c2ccccc2)s1	none
COc1ccc(N2CC(=O)N(c3ccc(OC)c(OC)c3)CC2=O)cc1OC	none (no result: HPGD block)
CN(C)S(=O)(=O)N1CCN(C(=O)N(c2ccccc2)c2ccccc2)CC1	ALDH1A1 inh inconclusive, PNC inhibitor inconclusive
CCCN(CCC)CCNC(=O)C1c2ccccc2C(=O)N2CCc3ccccc3C12 (centres undefined)	none (no result: HPGD block, PNC inhibitor)
COc1cc(NS(=O)(=O)c2ccc(N/C=C\C(=O)c3ccc(F)cc3)cc2)nc(OC)n1	HPGD block inconclusive, ALDH1A1 inh inconclusive
N#CC1=C(N)Oc2n[nH]c(-c3ccncc3)c2C1c1ccsc1 (centres undefined)	HPGD block 22µM, PNC inhibitor inconclusive
OC[C@H]1NC[C@@H](O)[C@@H](O)[C@H]1O	ALDH1A1 inh inconclusive (no result: PNC inhibitor)

High-throughput results (PubChem)
